Measurements published in PubChem BioAssay (NCI).
Compounds without any hit were thinned out: in the full panel of roughly 83,000, 20% have a hit.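 Values shown are percent growth following 48 h exposure of cells in 96-well plates to a single concentration of compound; below 10 was considered active.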 The source made the active and inactive calls.

Test system: BT-549 breast
Assay: NCI-60 one-dose screen, 48 h (100 = growth as untreated, 0 = no growth, -100 = all killed)
Details: 10 µM unless noted

Structure (SMILES)	growth
O=C(/C=C/Nc1ccc(S(=O)(=O)Nc2ncccn2)cc1)c1ccc(N=Cc2c(O)[nH]c3ccccc23)cc1	101% (inactive)
CCCCCN1C(=O)/C(=c2\sc3n(c2=O)C2C(NN=3)N(CC)C(=O)N2CC)c2cccc(C)c21 (stereo not given)	68% (inactive)
C#C[C@]1(O)CC[C@H]2[C@@H]3CC=C4c5sc(Nc6ncccc6C)nc5CC[C@]4(C)[C@H]3CC[C@@]21C	-1.46% (active)
O=C1CSC(c2cn(-c3ccccc3)nc2-c2ccc(Cl)cc2)N1c1ccccc1 (stereo not given)	109% (inactive)
CC(=O)Nc1ccccc1-c1nc2ccccc2s1	102% (inactive)
O=C(/C=C/c1cccc(Br)c1)c1cccc(OCCCCOc2cccc(C(=O)/C=C/c3cccc(Br)c3)c2)c1	117% (inactive)
C/C(=C(\c1ccc(O)cc1)c1ccc(OCCN2CCCCCC2)cc1)c1ccc(Cl)cc1	-71.8% (active)
Clc1ccc(CSc2nnc(-c3ccc(Cl)cc3)n2-c2ccccc2)cc1	58.6% (inactive)
O=C(CCCCCCNC(=O)C(O)(O)C(F)(F)F)Nc1nc2ccccc2s1	13% (inactive)
CC(C)NC(=O)c1cc(-c2ccc(NC(=O)Nc3ccc(F)c(C(F)(F)F)c3)cc2)nc2cccnc12	100% (inactive)
COc1ccc(-c2cnc(NC(=O)CCCCCCNC(=O)C(O)(O)C(F)(F)F)s2)cc1	-11.9% (active)
C/C=C/CC(C)C(O)[C@H](NC(=O)[C@@H]1CCCN1C(=O)[C@](C)(CC)NC(=O)CCCCCCCCC)C(=O)N[C@@](C)(CC)C(=O)N[C@@H](CCC(N)=O)C(=O)N[C@H](CCC(N)=O)C(=O)NC(C)(C)C(=O)NC(C)(C)C(=O)N[C@@H](CCC(N)=O)C(=O)N[C@H](CC(C)C)C(=O)N[C@H](CO)CC(C)C (stereo not given in full)	-72.4% (active)
CC1CC(=O)C2=C(C1)Nc1ccc(Br)cc1CC2c1c[nH]c2ccc(Br)cc12 (stereo not given)	64.9% (inactive)
CC(C)(C)Nc1nc2c(OCCc3ccccc3)cccn2c1-c1cccc(Oc2ccccc2)c1	-11% (active)
CCCC/C(=C\c1ccc(O)c(O)c1)C(=O)NC(Cc1ccccc1)C(=O)C(=O)NCCc1ccc(OC)cc1 (stereo not given)	84.1% (inactive)
COC(=O)c1cccc(NC2=C(Cl)C(=O)c3nc(C)ccc3C2=O)c1	125% (inactive)
NC1CC2(CCN(c3cnc(C(=O)Nc4cc(F)cc5cccnc45)cn3)CC2)C1	84.8% (inactive)
COC(=O)c1ccc(NC2=C(Cl)C(=O)c3nc(C)ccc3C2=O)cc1	99% (inactive)
CC(Nc1c(C#N)cnc2ccc(-c3cncc(-c4n[nH]c(=O)o4)c3)cc12)c1ccccc1 (stereo not given)	-20.1% (active)
CC(=O)OC[C@]12CC[C@@H](C(=O)/C=C/c3cccnc3)[C@@H]1[C@H]1CC[C@@H]3[C@@]4(C)CC[C@H](OC(C)=O)C(C)(C)[C@@H]4CC[C@@]3(C)[C@]1(C)CC2	-12.6% (active)

Structure (SMILES)	growth
CC(O)c1cccc(/C(N)=N/C(N)=N/c2nc3ccccc3s2)c1 (stereo not given)	117% (inactive)
CC(C)=CCC[C@](C)(O)[C@H]1CC[C@]2(C)[C@@H]1CC[C@@H]1[C@@]3(C)CC[C@H](N)C(C)(C)[C@@H]3CC[C@]12C	98.8% (inactive)
Cc1ccc2c(n1)C(=O)C(Cl)=C(Nc1cccc(C)c1C)C2=O	44% (inactive)
C[C@]12CC[C@H]3[C@@H](CC=C4C[C@@H](O)CC[C@@]43C)[C@@H]1CC[C@@H]2[C@](C)(O)CCc1cccnc1	47.7% (inactive)
CN1CCN(c2ccc(Nc3nc(NCCCNS(=O)(=O)c4ccc(C(F)(F)F)cc4)c4sccc4n3)cc2)CC1	-88.1% (active)
Cc1ccc2c(n1)C(=O)C(Cl)=C(Nc1cccc(C(F)(F)F)c1)C2=O	123% (inactive)
O=C(CN1CCN(c2cc(=O)[nH]c3ccc(F)cc23)CC1)N(c1ccccc1)c1ccccc1	104% (inactive)
Cc1[nH]c(C(=O)Nc2ccc(C(N)=O)cc2N2CCOC(C)C2)c(Cl)c1Cl (stereo not given)	98.3% (inactive)
CC1(C)CC[C@]2(C(=O)O)CC[C@]3(C)C(=CC[C@@H]4[C@@]5(C)CC[C@H](NOCCCN)C(C)(C)[C@@H]5CC[C@]43C)[C@@H]2C1	80% (inactive)
Cc1ccc2c(n1)C(=O)C(Cl)=C(Nc1ccc(C#N)cc1)C2=O	120% (inactive)
CC(=O)Nc1nc(C)c(-c2csc(Nc3ccccc3)n2)s1	18.1% (inactive)
O=C(/C=C/c1cccc(F)c1)c1cccc(OCCCCOc2cccc(C(=O)/C=C/c3cccc(F)c3)c2)c1	124% (inactive)
O=S(=O)(NCCCNc1nccc(-c2[nH]c(-c3ccccc3)nc2-c2ccc(F)c(O)c2)n1)c1ccc(C(F)(F)F)cc1	55.9% (inactive)
O=C(CCCCCCNC(=O)C(O)(O)C(F)(F)F)Nc1ncc(-c2ccccc2)s1	-9.98% (active)
CN(C)c1ccc(/C=N/Nc2nc(N/N=C/c3ccc(N(C)C)cc3)nc(N3CCCCC3)n2)cc1	111% (inactive)
NC1[C@H]2CN(c3cnc(C(=O)Nc4cc(F)cc5cccnc45)cn3)C[C@@H]12 (stereo not given in full)	91.8% (inactive)
Clc1cccc(/C=N/Nc2nc(N/N=C/c3cccc(Cl)c3)nc(N3CCCCC3)n2)c1	94.9% (inactive)
CC(Nc1ncnc2ccc(-c3cnc4cnccn34)cc12)c1ccccc1 (stereo not given)	47.9% (inactive)
CN1CCN(c2ccc(Nc3nc(NCCNC(=O)c4ccccc4)c4sccc4n3)cc2)CC1	58.8% (inactive)
O=C(CSc1nc2ccccc2c(=O)n1-c1ccccc1)N/N=C/c1ccc(Oc2ccc(Cl)cc2)cc1	69.9% (inactive)
